MK inhibit: S. pneumoniae mevalonate kinase inhibition; 65,000 tested, 0.48% active; purified MK, PK/LDH-coupled NADH absorbance 340 nm; inhibition, % at 10 µM;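 active = ranked among the strongest by inhibition in the single 10 µM screen, a fixed top-ranked set picked for dose follow-up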
Fluor 339 460: intrinsic fluorescence of library compounds, ex339/em460 – biochemical, MLSMR library, data from DPM-DC assay, artefact control, profiling panel; AID 709; compound autofluorescence, ex339/em460 nm, NADH buffer; active compounds read high; 1 = no-compound wells, NADH background; fluorescence fold increase at 10 µM; 65,000 tested, 5.5% active;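 active = at 10 µM, mean starting fluorescence two-fold or more over control wells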;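 note: signal is the first read of a kinetic run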
NADH enzymes: inhibition of NAD/NADH coupling enzymes, library profiling | coupled PK/LDH NADH assays, four targets | IC50, µM (series often up to 10 µM), for the others: top-dose inhibition | 65,000 tested, 0.02% active;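 active = single-dose screening hits from any of four coupled enzyme assays that gave an IC50 when retested across doses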;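 note: the DPM-DC format reads NADH fluorescence rather than 340 nm absorbance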
Spn PMK inh: S. pneumoniae PMK inhibition. purified PMK, PK/LDH-coupled NADH absorbance 340 nm. 65,000 tested, 0.49% active. AID 539. inhibition, % at 10 µM;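 active = top-ranked compounds by inhibition in the single 10 µM screen, taking a fixed number of the strongest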;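 note: 0% = full reaction with DMSO carrier and 100% = background rate without enzyme reaction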
Spn DPM-DC inh: blocks S. pneumoniae diphosphomevalonate decarboxylase. purified DPM-DC, PK/LDH coupled NADH fluorescence. calls only at 10 µM. 65,000 tested, 0.49% active. AID 556;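 active = the 320 compounds with the highest percent inhibition in the single-dose primary screen, excluding strongly autofluorescent ones, cut at about 32% in these data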;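 note: kinetic rate of NADH fluorescence loss reporting ADP formed by the decarboxylase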
Abs 340nm: compound absorbs light at 340 nm; compound absorbance at 340 nm, fold over control; fold change at 10 µM; 65,000 tested, under 10 active; AID 708;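 active = at 10 µM dose, initial 340 nm absorbance at least 2 fold that of control wells; inactive = change under 2 fold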;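 note: initial absorbance extrapolated from kinetic A340 decline of NADH oxidation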
Starred values were filed as active, the others as inactive; i = inactive; . = no result shown; + = active, no number; [ ] = remark or other dose. An excerpt weighted towards active compounds, which were near 6.8% of everything screened.

SMILES	MK inhibit	Fluor 339 460	NADH enzymes	Spn PMK inh	Spn DPM-DC inh	Abs 340nm
Cc1ccc(-c2nnc(N3CCOCC3)c3ccccc23)cc1S(=O)(=O)NCC1CCCO1 (centres undefined)	10.0	1.09	3.0%	0.0	i	1.04
Cc1ccn2cc(-c3ccc(S(=O)(=O)N4CCOCC4)cc3)nc2c1	5.0	2.23*	8.0%	10.0	.	1.09
COc1ccc2cc(C#N)c(NC(C)C)nc2c1	9.0	2.65*	3.0%	8.0	.	1.01
Cc1cc(C)c2c(n1)nn1c(NCCN3CCOCC3)cc(C)nc21	5.0	3.82*	5.0%	5.0	.	1
C=C(C)Cn1c(COc2ccccc2)nnc1SCC(=O)O	20.0	1.44	23.0%	16.0	+	1.05
CC(C)OCCCn1c(=S)[nH]c2cc3c(cc2c1=O)OCO3	6.0	1.03	5.0%	9.0	i	1.07
COc1ccc(-c2nnc(Nc3nc4c(OC)cccc4s3)o2)c(OC)c1	2.0	2.33*	23.0%	18.0	+	1.22
CCCOC(=O)C1[C@H]2C(=O)N(CC3CCCO3)C[C@]23C=C[C@H]1O3 (some centres undefined)	1.0	1.08	2.0%	6.0	i	1.01
CCOC(=O)c1c(Nc2nc(C)c(C(=O)NC)s2)sc(C)c1C	33.0	1.08	30.0%	16.0	+	1.15
CCN(CC)S(=O)(=O)c1ccc(NCc2ccccc2)nc1	6.0	1.17	8.0%	9.0	i	1.02
COc1ccc(OC)c(N=c2oc3cc(O)ccc3cc2C(N)=O)c1	9.0	3.26*	7.0%	4.0	.	1.05
O=C(COc1nnc2ccccn12)N1CCN(S(=O)(=O)c2ccccc2)CC1	12.0	3.42*	4.0%	13.0	.	1.01
Cc1cc2oc(=O)cc(C)c2c(=O)o1	0.0	1.22	10.0%	9.0	i	1.04
CCOC(=O)c1c(NC(=O)OC)sc2c1CCC2	2.0	1.06	1.0%	2.0	i	0.99
CCC(c1nnnn1Cc1ccco1)N(CCN1CCOCC1)Cc1cc2cc(C)ccc2[nH]c1=O (centres undefined)	6.0	1.23	5.0%	9.0	i	1.08
COc1ccccc1OCc1nnc(SCC(=O)N2CCCCC2)n1-c1ccccc1	0.0	0.97	7.0%	7.0	i	1.02
COC(=O)c1ccc(Nc2ncnc3c2cnn3-c2cccc(C)c2)cc1	0.0	2.15*	4.0%	7.0	.	1.12
COC(=O)CCCCCc1ccc(C(C)=O)s1	2.0	1	5.0%	13.0	i	1
c1nc(NC2CCCC2)c2[nH]cnc2n1	5.0	1.29	4.0%	0.0	i	1.03
O=C(Nc1c(C(=O)O)oc2ccc(Br)cc12)c1ccccc1	5.0	1.16	4.0%	7.0	i	1.06
COC(=O)c1[nH]c2cccc(OC)c2c1NC(=O)CCN1CCN(c2ccccc2OC)CC1	12.0	3.12*	20.0%	13.0	+	1.03
CC1(C)CC(=O)C(C=NCCN2CCN(C(=O)c3ccccc3)CC2)=C(O)C1	11.0	1.08	4.0%	0.0	i	1.04
COc1ccc(-c2cc(C(=O)N3CCOCC3)c3cc(C)ccc3n2)cc1	2.0	3.7*	1.0%	0.0	.	1.11
CC1(C)CC(=NO)CC(C)(C)N1	8.0	1.15	7.0%	3.0	i	1.02
CC(=O)Nc1ccc(S(=O)(=O)N2CCN(c3nc(NC4CCCC4)c4ccccc4n3)CC2)cc1	2.0	2.2*	6.0%	9.0	.	1.06
SMILES	MK inhibit	Fluor 339 460	NADH enzymes	Spn PMK inh	Spn DPM-DC inh	Abs 340nm
COCCCNC(=O)CN(c1cccc(Cl)c1)S(C)(=O)=O	3.0	1.11	1.0%	0.0	i	0.99
O=C(Nc1ccc(N2CCOCC2)c(Cl)c1)C1CCCCC1	8.0	1.1	7.0%	11.0	i	1.01
CC(C)NC(=O)c1cc2c(-c3ccc(Cl)cc3)nn(C)c2s1	5.0	1.62	9.0%	9.0	i	1.09
COc1ccc(-c2cc3ccc(OCc4nn[nH]n4)cc3oc2=O)cc1OC	0.0	1.81	7.0%	9.0	i	1.24
CCOC(=O)CSc1cccc2cccnc12	7.0	3.62*	4.0%	0.0	.	1.04
COc1ccc(-c2nc(N3CCCC3)nc3nn4c(C)cc(C)nc4c23)cc1	0.0	2.18*	10.0%	18.0	i	1.04
O=C(NCCN1CCOCC1)c1ccc2c(c1)N(Cc1ccccc1)C(=O)CS2	3.0	1.06	2.0%	19.0	i	1.01
O=C1CC(c2ccc(F)cc2)CC(O)=C1C=NCCN1CCN(C(=O)Nc2ccccc2)CC1 (centres undefined)	7.0	1.09	5.0%	9.0	i	1.04
CC(C)Cc1nc(C(N)=O)c2[nH]c(=O)n(-c3ccc(F)cc3)c2n1	0.0	2.16*	4.0%	8.0	.	1.05
CCOc1ccc(N(CC(=O)Nc2ccc(F)c(F)c2)S(=O)(=O)c2c(C)noc2C)cc1	7.0	0.99	6.0%	12.0	+	0.99
CCOC(=O)c1[nH]c2ccc(OC)cc2c1NC(=O)c1nonc1C	12.0	1.1	9.0%	15.0	i	1.02
O=C(Cn1c(=O)c2c(ncn2Cc2ccccc2)n(Cc2ccccc2)c1=O)N1CCCC1	0.0	1.08	5.0%	14.0	i	1
CCS(=O)(=O)N1CCC(C(=O)NCCc2ccc(C)cc2)CC1	0.0	1.05	3.0%	24.0	i	0.99
O=c1c(-c2ccc3c(c2)OCCO3)coc2c(CN3CCOCC3)c(O)ccc12	11.0	3.79*	7.0%	2.0	.	1.08
CCOC(=O)c1cc(=O)n2[nH]c(-c3ccc(C)cc3)cc2n1	15.0	3.87*	13.0%	10.0	.	1.04
CCOc1ccc(N2C(=O)CC(N3CC(C)OC(C)C3)C2=O)cc1 (centres undefined)	9.0	1.04	4.0%	9.0	i	1.05
Cc1csc(C(C#N)C(=O)c2cc3ccccc3o2)n1 (centres undefined)	8.0	1.08	9.0%	11.0	i	1.13
Cc1cnc(-c2nnc(N(C)C(=O)C3CCOC3)s2)cn1 (centres undefined)	7.0	2.02*	8.0%	5.0	i	1.07
CCCCN(C)CCn1c(=S)[nH]c2ccc(N3CCOCC3)cc2c1=O	8.0	2.52*	11.0%	11.0	i	1.09
COc1ccc(OCCNC(=O)c2ccccc2OCC(=O)N2CCCCC2)cc1	14.0	1.13	6.0%	5.0	i	1.08
O=S(=O)(NCCc1ccccn1)c1ccc(F)c(F)c1	4.0	1	6.0%	13.0	i	0.96
Cn1c(=O)[nH]c(=O)c2c1nc(NC1CCCCC1)n2Cc1ccccc1	37.0	2.53*	31.0%	17.0	+	0.98

Screening data deposited in PubChem BioAssay by SRMLSC.
